Results reported in ChEMBL document CHEMBL4513216, “Probing the Open Global Health Chemical Diversity Library for Multistage-Active Starting Points for Next-Generation Antimalarials” (ACS Infect Dis, 2020).
Among all 69,000 compounds or so, about 8,600 (12%) showed an effect of 50% or more. This is one part of a sample in which strong results are shown more often than they occur.

These compounds were tested on Plasmodium berghei (assay: Screen against P. berghei liver stage (PbLuc), transformed with Luciferase, at 10uM). Conditions: tested at 10 uM.
Format: functional, HepG2
For `O=C(c1ccccn1)N1CCC(Oc2cccnc2)CC1`, the INHIBITION was -10.4%. Work on `Fc1ccccc1CN1CCC(c2noc(-c3ccccn3)n2)CC1` yielded an INHIBITION of -23.4%. `Cc1cc(C(=O)N2CCCC2CN2CCCC2)no1` (stereo unspecified) gave an INHIBITION of 61.1%. Compound `CN(Cc1ccc(-n2cccn2)cc1)c1nc(N)nc2c1CCNCC2` has an INHIBITION of 45%. With `CCc1cccc2c(CC(=O)N(C)CCN(C)C)c(C)[nH]c12` the INHIBITION was 47.9%. With `O=S(=O)(N1CCCC1)N1CCCCC1CCc1ccccc1` (stereo unspecified) the INHIBITION was 31.8%. For `Cc1ccc(NS(=O)(=O)c2cccc(C#N)c2)c(CN(C)C)c1`, the INHIBITION was -0.613%. In the case of `Cc1cccc(CN2CCO[C@H]3[C@@H](OCc4ccncc4)CC[C@@H]32)n1`, the INHIBITION is reported as 85.6%. Work on `CN(C)c1nccnc1C1CCN(C(=O)C2(C)CCCCN2C)CC1` (stereo unspecified) yielded an INHIBITION of 28.6%. `N#Cc1ccc(CCC(=O)N2CCCC(n3cncn3)C2)cc1` (stereo unspecified) showed an INHIBITION of 19.2%. Compound `c1cnc(N2CCOCC3(CCCN(c4nncs4)C3)C2)cn1` (stereo unspecified) has an INHIBITION of 72%. With `COc1ncccc1CNC(=O)NC1CCOc2ccccc21` (stereo unspecified) the INHIBITION was 29.6%. `CNc1cccc(CC2COCCN(C(=O)c3cnn(C)c3)C2)n1` (stereo unspecified) was tested, and the INHIBITION was 27.15%. Work on `CC(=O)N1CCCC1c1nnn2cc(-c3ccncc3)ccc12` (stereo unspecified) yielded an INHIBITION of 61.9%. Work on `Cc1ccc2c(c1)Oc1ncccc1C(=O)N2` yielded an INHIBITION of 48.2%. Compound `N#Cc1c(Cl)nsc1NCc1ccc(N2CCCC(C(N)=O)C2)cc1` (stereo unspecified) has an INHIBITION of 26.6%. With `c1csc(-c2noc(C3CNC3)n2)c1` the INHIBITION was 58.1%. Work on `CNS(=O)(=O)c1ccc(CNC(=O)c2cccc(C)n2)cc1` yielded an INHIBITION of 37.4%. `O=C(NCc1ccoc1)NC1CCCN(c2ncccn2)C1` (stereo unspecified) showed an INHIBITION of -22.1%. Work on `Cn1nccc1CCC(=O)NC1CCCN(c2ccccn2)C1` (stereo unspecified) yielded an INHIBITION of 25.05%. In the case of `CS(=O)(=O)Nc1ccc(CNC(=O)CN2CCc3ccccc32)cc1`, the INHIBITION is reported as 16.6%. Work on `COCCNC(=O)N1CCN(C(=O)Cc2ccccc2F)CC1` yielded an INHIBITION of -63.6%. `Cn1ccnc1CN1CCN(CC(O)c2cc(F)ccc2F)CC1` (stereo unspecified) was tested, and the INHIBITION was 21.5%. With `CCN1CC2(CC1=O)CN(C(=O)c1ccoc1)CCN(C(=O)N(C)C)C2` (stereo unspecified) the INHIBITION was 20.9%. `c1csc(-c2nc(CN3CCCCC3Cn3cncn3)cs2)c1` (stereo unspecified) gave an INHIBITION of 42%. Work on `CC(C)N(C)C(=O)COc1ccc(-c2noc(C3CCCO3)n2)cc1` (stereo unspecified) yielded an INHIBITION of -59.4%. Work on `CN1Cc2cnn(CC3CCCC3)c2C(COCC2CC2)C1` (stereo unspecified) yielded an INHIBITION of 26.3%. `Cc1ccc2cccc(S(=O)(=O)N(C)CC3CCN(C)CC3)c2n1` was tested, and the INHIBITION was 17.6%. `COc1ccc2c(c1)OCC(Cc1cc(N3CCCC3)cnn1)C2` (stereo unspecified) showed an INHIBITION of -43.7%. For `Fc1cccc(Oc2nccnc2C2CCN(C3CCOCC3)CC2)c1`, the INHIBITION was 52.7%. `Cc1cn2c(n1)CCC(NC(=O)c1[nH]ncc1Br)C2` (stereo unspecified) gave an INHIBITION of 40%. `Cc1nc2c(c(NC(C)C)n1)CCN(C(=O)c1ccno1)CC2` showed an INHIBITION of 49.1%. `CCC(C)C(=O)N(Cc1ccccn1)C1CC1` (stereo unspecified) was tested, and the INHIBITION was 36.9%. With `Cc1[nH]c2ccc(CNC(=O)c3ccc(CN4CCCC4)o3)cc2c1C` the INHIBITION was 40.3%. `Cn1c(C2CC2)nc2c1CCN(Cc1nc(Cc3ccccc3)no1)C2` showed an INHIBITION of 34.7%. For `Cc1cccc(CNC(=O)CC2CCN(S(C)(=O)=O)CC2)n1`, the INHIBITION was -20.6%. Work on `CN(C)c1ncc(NS(=O)(=O)c2ccc(OC(F)(F)F)cc2)cn1` yielded an INHIBITION of 51.6%. Compound `Fc1ccc(OCc2noc(CN3CCc4cncnc4C3)n2)cc1` has an INHIBITION of 50.4%. For `NC(=O)NCC(=O)N1CCCC(c2nccn2CC2CCC2)C1` (stereo unspecified), the INHIBITION was 17.5%. Compound `Cc1nc(SC2CCN(c3sccc3C#N)C2=O)oc1C` (stereo unspecified) has an INHIBITION of 51.5%. `O=C(CCc1ccc(Cl)s1)N1CCC(N2CCNC2=O)CC1` gave an INHIBITION of 60.9%. In the case of `Clc1ccc(N2CCC(OCC3CCCCO3)CC2)nc1` (stereo unspecified), the INHIBITION is reported as 34.5%. Compound `Cc1cnc(C(=O)N2CCCn3c(nc(CN(C)C)cc3=O)C2)cn1` has an INHIBITION of -10.3%. Work on `COCC(=O)NCc1cc(=O)n2c(n1)CN(Cc1cccs1)CCC2` yielded an INHIBITION of 25.8%. With `c1ccc(Cc2noc(CN3CCc4c(ncn4C4CC4)C3)n2)cc1` the INHIBITION was 0.411%. `Cc1ccc2c(c1)SCC(=O)N2Cc1noc(C2CC2)n1` gave an INHIBITION of -0.578%. With `Cc1ccnc(C2CCN(S(=O)(=O)c3cn(C)cn3)CC2)n1` the INHIBITION was -10.5%. `Cc1cc(=O)n(CC(=O)NC(C)C)c(Nc2ccc(F)c(C)c2)n1` showed an INHIBITION of 64.2%. With `COc1ccc(CN2CCOC3(CCCN(c4cnccn4)C3)C2)cc1` (stereo unspecified) the INHIBITION was 44.2%. `COCCNC(=O)Nc1cccc2c1CCN(S(C)(=O)=O)C2` gave an INHIBITION of 65.4%. Work on `Cc1nc(C)n(CC2CCCN2Cc2nc(-c3ccco3)no2)n1` (stereo unspecified) yielded an INHIBITION of 29.645%. With `CN(C)c1ncccc1CNC(=O)N1CCCC1CN1CCCCC1` (stereo unspecified) the INHIBITION was 11.6%. `CCOC(=O)[C@@H]1[C@H]2CN(C(=O)OC)CCN2C[C@H]1c1ccccc1` showed an INHIBITION of -43.6%. Work on `OCCc1ncnn1Cc1cccc(Cl)c1` yielded an INHIBITION of 0.426%. For `CN(C(=O)CCC(F)(F)F)c1cccc2ncccc12`, the INHIBITION was 71.4%. In the case of `CC(CN1CCOCC1)NC(=O)c1cc(Cl)c2c(c1)OCO2` (stereo unspecified), the INHIBITION is reported as 29.8%. `O=C(NC1CCCN(Cc2c(F)cccc2F)C1)c1cc[nH]n1` (stereo unspecified) gave an INHIBITION of 32.2%. `O=C(NC1CC1)[C@H]1CC[C@@H]2[C@@H](CCN2Cc2ccsc2)O1` showed an INHIBITION of 20.9%. `Cc1nn(C)cc1-c1cc(C(F)(F)F)nc(NC2CCN(C)CC2)n1` was tested, and the INHIBITION was 40.5%. With `COCC1COCCC12CCN(S(=O)(=O)c1ccccc1)CC2` (stereo unspecified) the INHIBITION was -27.1%. Work on `Cc1cn2c(=O)c(-c3ccnc(N[C@@H](C)CO)n3)cnc2s1` yielded an INHIBITION of 27.8%. `c1cc(CNc2ccc(-c3nc(C4CC4)no3)cn2)no1` gave an INHIBITION of 1.98%. For `CC(=O)NC1CCCN(c2ccc(C#N)cc2C(F)(F)F)C1` (stereo unspecified), the INHIBITION was -17.9%. `Cn1cc(NC(=O)CNC(=O)N2CCN(c3ccc(F)cc3)CC2)cn1` showed an INHIBITION of 9.55%. For `O=C(C1CC1)N1C[C@H]2CCCN(S(=O)(=O)c3cccc(F)c3)[C@H]2C1`, the INHIBITION was 26.97%. For `CC(NC(=O)N1CCNC(=O)CC1)c1ccc(C(F)(F)F)cc1` (stereo unspecified), the INHIBITION was 48.2%. `COc1c(F)cc(-c2cccc3c2OC(CN)C3)cc1F` (stereo unspecified) gave an INHIBITION of 27.6%. For `CCc1nnc(Nc2cccc(C3CCN(C(=O)CNC)CC3)n2)s1`, the INHIBITION was -17.7%. `Cn1nc(CNC(=O)c2ccc(OC(F)(F)F)cc2)c2c1CCOC2` showed an INHIBITION of -6.42%. In the case of `Cc1ccc(-c2nc(C(=O)N3CCCC(C(N)=O)C3)cs2)c(C)c1` (stereo unspecified), the INHIBITION is reported as -79.45%. `Nc1nc2c(c(NCc3nc(-c4ccncc4)n[nH]3)n1)CCCC2` showed an INHIBITION of -97.2%.
